Screening results: PubChem BioAssay, National Center for Advancing Translational Sciences (NCATS)
TbPYK inhibitor = inhibitors of Trypanosoma brucei pyruvate kinase; TbPYK enzyme, Kinase-Glo Plus ATP luminescence, 45 min; Potency, µM (doses to about 76.8 µM), most hits filed as inhibitors; hit rate 0.12% among 410,000; AID 624173; further: nearly all actives have a fitted effect of over 50% in size
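Activity of T. brucei pyruvate kinase was followed by Kinase-Glo Plus luminescence after the enzyme reacted 45 min at room temperature with 130 uM ADP (final) and substrate. Test compounds were added before ADP at multiple concentrations.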
Shiga inhibitor = blocks Shiga toxin action in Vero cells | inhibition, % at 38.7 µM | Vero cells, Shiga toxin protein synthesis inhibition reporter | AID 2315 | hit rate 9.2% among 290,000; in the data active means inhibition mostly above about 28%, no sharp cut-off; inactive means mostly below about 43%
Sm TGR inh = inhibitors of Schistosoma mansoni thioredoxin glutathione reductase. Q962Y6. purified TGR, DTNB reduction, TNB absorbance 405 nm. Potency, µM (series often up to 114 µM), actives largely listed as inhibitors. hit rate 3% among 360,000. AID 485364; further: nearly all actives have a fitted effect of over 60% in size
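TGR 20 nM + NADPH 100 uM (dispensed conc.), cpd preinc 15 min RT; start with NADPH (500 uM addition) then DTNB (15 mM addition). Kinetic TNB absorbance, 405 nm filter. Four-parameter Hill fit across titration.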
LmPK inhibitor = LmPK (Leishmania mexicana) enzyme inhibition; purified LmPK, Kinase-Glo ATP luminescence, 1 h; Potency, µM (titrated, usually from 57.5 µM), most hits filed as inhibitors; hit rate 0.37% among 290,000; AID 1721
Target sequence (Q27686 whole entry, looked up): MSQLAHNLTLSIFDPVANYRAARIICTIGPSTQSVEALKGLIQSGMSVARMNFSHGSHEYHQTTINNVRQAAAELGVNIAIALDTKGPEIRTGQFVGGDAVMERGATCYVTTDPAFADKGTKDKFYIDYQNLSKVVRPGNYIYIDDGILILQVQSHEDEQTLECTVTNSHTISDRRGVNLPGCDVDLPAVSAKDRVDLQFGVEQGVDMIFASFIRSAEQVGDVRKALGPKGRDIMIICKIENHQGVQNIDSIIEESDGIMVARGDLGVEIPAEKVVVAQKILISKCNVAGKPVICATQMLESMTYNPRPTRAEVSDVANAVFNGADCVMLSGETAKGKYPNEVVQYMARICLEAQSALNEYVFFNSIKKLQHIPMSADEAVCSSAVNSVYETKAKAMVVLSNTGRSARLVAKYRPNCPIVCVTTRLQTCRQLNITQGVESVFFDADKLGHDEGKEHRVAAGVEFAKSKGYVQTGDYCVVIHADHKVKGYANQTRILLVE
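In 50 mM imidazole pH 7.2 with 7 mM MgCl2, LmPK (0.1 nM) turned over PEP (0.5 mM) and ADP (0.1 mM) for 1 h at room temperature. Luciferase read-out of ATP.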
Giardia FBPA inh = Giardia lamblia aldolase inhibition. A8B2U2. purified Giardia FBPA. Potency, µM (top dose mostly 59.6 µM), usual class: inhibitors. hit rate 0.71% among 290,000; further: nearly all actives have a fitted effect of over 55% in size
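Giardia FBPA (40 nM reagent) was preincubated 10 min at RT with compound (up to 57.5 uM final), then substrate plus GAPDH/TPI/NAD/arsenate coupling system with diaphorase/resazurin was added; resorufin fluorescence (525/598 nm) was read after 20 min.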
Cycloheximide cs = affects cycloheximide protein synthesis inhibition readout, counter-screen | cell reporter, cycloheximide protein synthesis inhibition counterscreen | max response, % | hit rate 12% among 300,000 | AID 2314; in the data active means max response mostly above about 13%, no sharp cut-off; inactive means mostly below about 14%; further: read at 38.3 µM for the half of the compounds with a filed dose
Hits are given with their value; n = inactive; u = inconclusive; x = no result given; [ ] = remark or other dose. The entries come from a sample that favours hits as a whole. Unless noted, the call rests on the fitted dose curve; in most records, active means well fitted curve in the direction sought with a large enough effect; inconclusive means small, poorly fitted or top-dose-only effect, or another doubt; inactive means no such curve, though single readings can be large; an effect the other way counts as inactive or inconclusive.

SMILES | TbPYK inhibitor | Shiga inhibitor | Sm TGR inh | LmPK inhibitor | Giardia FBPA inh | Cycloheximide cs
C[C@H](NC(=O)c1ncn2c1C(=O)NC[C@H]2C)C(=O)OC(C)(C)C | n | x | x | x | x | x
Cc1ccc(NC(=O)CSc2cn(CC(=O)N3CCCC3)c3ccccc23)cc1Cl | n | x | n | x | x | x
COc1cc(NC(=O)CSc2nc(-c3ccc(C(C)C)cc3)no2)cc(OC)c1 | n | x | n | x | x | x
COc1ccc(NC(=O)CN(C)S(=O)(=O)c2cccs2)cc1 | n | 40.1 | n | n | n | 28.7
Cc1ccc(/C=N/c2sc3c(c2C#N)CCC3)o1 | n | n | n | n | n | n
NC1(C(=O)O)C[C@H](C(=O)O)[C@H](C(=O)O)C1 (stereo partly drawn) | x | x | x | x | n | x
CCN(CC)c1ccc(C2C(C(N)=O)=C(C)Nc3nc(SCc4ccccc4Cl)nn32)cc1 (stereo not drawn) | n | x | n | x | x | x
COc1ccccc1C1NC(=O)c2ccccc2O1 (stereo not drawn) | n | n | n | n | n | n
CC1=NN(c2ccccc2)C(=O)/C1=C/N(C)C | n | n | n | n | n | n
CC1CCN(c2oc(-c3ccc(F)cc3)nc2C#N)CC1 | n | 62.4 | n | n | n | 40.5
O=c1oc2ccccc2cc1-c1nc(-c2ccccc2)no1 | n | 107 | n | n | n | 36
Oc1ccc(N=Nc2ccc3ccccc3c2)cc1 | n | x | n | n | n | 40.3
O=C(Nc1ccccc1)C1=C[C@H](c2ccccc2)C[C@H](OCc2ccc(CO)cc2)O1 | n | 53 | n | n | n | 32
Cc1ccnc(NC(=O)C2CCN(S(=O)(=O)c3cccc(C(F)(F)F)c3)CC2)c1 | n | n | n | n | x | 14.4
CCOc1ccc(C2c3c(oc4ccc(C)cc4c3=O)C(=O)N2Cc2ccc3c(c2)OCO3)cc1OC (stereo not drawn) | n | x | n | x | x | x
Cc1cc(-c2nnc(SCC(=O)Nc3ccc(F)cc3F)n2N)n[nH]1 | n | n | n | n | n | n
COc1cccc(/C=N/NC(=O)c2cccs2)c1 | n | 127 | n | n | n | 47
CN1CCN(C(=O)COc2ccc3ccccc3c2)CC1 | n | 31.2 | n | n | n | 14.3
O=C1c2ccccc2NC(c2ccc(-c3ccc(C(F)(F)F)cc3)o2)N1O (stereo not drawn) | n | x | x | x | x | x
O=C(NCCc1ccc(Cl)cc1)c1ccc(=O)[nH]c1 | n | n | n | n | n | n
Nc1nc(CSCc2ccccc2)nc(N2CCOCC2)n1 | n | 46.0 | n | n | n | 46.3
CC(=O)Nc1cccc(-c2ccnc3c2CC(C)(C(=O)Nc2cccc(Oc4ccccc4)c2)O3)c1 (stereo not drawn) | n | x | x | x | x | x
Cc1cccc(C(=O)NC(=S)NCc2cccnc2)c1 | n | n | n | n | n | n
O=C(Nc1ccccc1)C1=C[C@@H](C2CC2)C[C@@H](OCc2ccc(CO)cc2)O1 | n | 47 | n | n | n | 35
COCCCNc1oc(/C=C/c2cc(OC)c(OC)c(OC)c2)nc1C#N | n | x | n | x | x | x
SMILES | TbPYK inhibitor | Shiga inhibitor | Sm TGR inh | LmPK inhibitor | Giardia FBPA inh | Cycloheximide cs
O=C(NN=C1CCCC1)c1cc(O)cc(O)c1 | n | n | n | n | x | n
O=C(Nc1nc(COc2ccccc2)cs1)C12CC3CC(CC(C3)C1)C2 | n | n | n | n | n | n
O=C(Nc1ccccc1)Nc1ccncc1 | n | 57 | n | n | n | n
CCOc1cccc2cc(-c3nnc(NCc4ccco4)s3)c(=O)oc12 | n | 40.4 | n | n | n | n
COC(=O)C1=C(C(=O)OC)[C@@H]2N(C)c3ccccc3[C@@]23C[C@@H](C(=O)OC)N(S(=O)(=O)c2ccc([N+](=O)[O-])cc2)C3=N1 | x | x | x | n[11.5 µM] | n[12.9 µM] | x
O=C(CSc1nc(O)cc(=O)n1-c1ccccc1)c1ccc(Br)cc1 | n | n | n | n | n | 24.4
O=C1CN(C(=O)CSc2nnc3ccccn23)c2ccccc2N1 | n | n | n | n | n | n
Cc1c(C(c2ccccc2Br)c2c(C)n(C)n(-c3ccccc3)c2=O)c(=O)n(-c2ccccc2)n1C | n | n | n | n | n | n
COC(=O)c1ccc(-c2noc(CN(C)CC3CCCCO3)n2)cc1 (stereo not drawn) | n | n | n | n | n | 43
CC1CCN(CCc2nc3cc(NC(=O)Nc4ccccc4)ccc3n2C)CC1 | n | 111 | n | n | n | 35
NC(=O)C1=C[C@@H](c2ccccc2)C[C@@H](OCc2ccc(CO)cc2)O1 | n | n | 50µM | n | u | n
O=C1ON=C(c2ccc(Cl)c([N+](=O)[O-])c2)/C1=C/c1cccc([N+](=O)[O-])c1O | n | x | n | x | x | x
Cc1cccc(CNC(=O)CN2C(=O)C3CCCCN3c3ccc(C(=O)N4CCCC4)cc32)c1 (stereo not drawn) | n | x | n | x | x | x
CC(C)c1ccccc1NC(=O)Cn1c(/C=C/c2ccccc2)nc2ccccc21 | n | 53 | n | n | n | 36
CSc1cccc(NC(=O)CNS(=O)(=O)c2ccccc2)c1 | n | n | n | n | n | n
Fc1ccc(C2=NN(c3ccccc3)C(c3ccco3)C2)cc1 (stereo not drawn) | n | n | n | n | n | n
COc1ccc(-c2noc(CC(=O)Nc3cc(OC)ccc3OC)n2)cc1 | n | x | n | x | x | x
N#Cc1c(/N=C\c2ccc(O)c([N+](=O)[O-])c2)sc2c1CCCC2 | n | n | n | n | n | 44
Cc1ccc(N(CC(=O)Nc2ccc3c(c2)OCCO3)S(=O)(=O)c2c(C)n[nH]c2C)cc1 | n | n | n | n | n | n
O=C(NN=C1CCCC1)c1cccc(O)c1 | n | 76 | n | n | n | 47
Cc1onc(C(=O)Nc2sc3c(c2C(N)=O)CCCC3)c1[N+](=O)[O-] | u | n | u | n | n | 20.1
Cc1nn(C)cc1S(=O)(=O)Nc1ccc2c(c1)OCCO2 | n | 69.3 | x | n | n | 71.6
Cc1ncc(C(O)c2ccccc2)n1Cc1ccccc1 (stereo not drawn) | n | x | x | x | x | x
CC(=O)NCCNc1nc2c(-c3cccc(C)c3)nnn2c2ccc(Cl)cc12 | n | x | n | x | x | x
Cc1cc(C(=O)NN=C2CCCCCC2)c(C)o1 | n | 52 | n | n | n | 25
SMILES | TbPYK inhibitor | Shiga inhibitor | Sm TGR inh | LmPK inhibitor | Giardia FBPA inh | Cycloheximide cs
COc1ccc(-n2c(=O)c(CCc3ccccc3)nc3cnc(N4CCN(C)CC4)nc32)cc1 | x | x | x | x | n | x
COc1cc(/C=N/NC(=O)c2cccs2)ccc1O | n | 97 | n | n | n | 52
CC(=O)Nc1ccc2c(c1)nc(CN1CCCC1)n2C | n | n | n | n | u | n
O=C1C2C3C=CC(C3)C2C(=O)N1CCCCCCN1C(=O)C2C3C=CC(C3)C2C1=O (stereo not drawn) | n | 68.1 | n | u | n | 48.2
COc1ccc(NC(=O)N2CCc3ccccc3C2)c(OC)c1 | n | 36.3 | n | n | n | 16.5
O=C(Nc1nc(-c2ccccc2)cs1)C1CCCO1 (stereo not drawn) | n | 110.9 | n | n | n | 38.1
S=c1[nH]nc(-c2ccc3ncccc3c2)n1-c1ccc2c(c1)OCCO2 | 3.5µM | n | n | 7.1µM | n | n
CC(C)[C@H](NC(=O)[C@H](Cc1ccccc1)n1c(=O)[nH]c2ccccc2c1=O)C(=O)N1CCC[C@H]1C(=O)O | n | n | n | n | n | n
